In PubChem BioAssay AID935 (National Center for Advancing Translational Sciences (NCATS), 2007):
Records with an inconclusive call do not appear. The source made the active and inactive calls. Calls follow the shape of the full dose curve.

Experiment: Confirmation Concentration-Response Assay for Identification of Small Molecule Agonists of Stat Signaling Pathway
Conditions: SIE-bla cells, IL-6 STAT beta-lactamase reporter, 5 h
Text: NIH Molecular Libraries Screening Centers Network [MLSCN] NIH Chemical Genomics Center [NCGC] MLSCN Grant: None NCGC Assay Overview: This assay is a retest of actives identified from the Stat signaling pathway assay (PubChem AID 446). The Stat assay is cell-based and measures Interleukin 6 (IL-6) mediated modulation of a beta-lactamase reporter gene controlled by a STAT inducible element (SIE-bla cells, Invitrogen). IL-6 is a cytokine that signals via the JAK/STAT pathway and is implicated in cancer and inflammation. SIE-bla cells are induced by IL-6 at 40 pM EC50 and inhibited by the pan JAK inhibitor, 2-(1,1-Dimethylethyl)-9-fluoro-3,6-dihydro-7H-benz[h]-imidaz[4,5-f]isoquinolin-7-one, at approximately 10 nM IC50. Plated cells were incubated overnight and on the following day, stimulated with 40 pM IL-6 for 5 hrs. The assay was stimulated with an EC50 of IL-6 to retest activators of STAT signaling.
NCGC Assay Protocol Summary: Cells were trypsinized, washed in assay medium (AM, OPTI MEM with 0.5% fetal bovine serum, 0.1 mM nonessential amino acids, 1 mM sodium pyruvate, 10mM HEPES pH 7.3, 100U/ml penicillin, and 100 ug/ml streptomycin) and suspended at […] in AM. Approximately 2500 cells in 5 uL/well was dispensed into 1536-well plates and the cells were incubated overnight at 37 C. 23 nL of compound were delivered by a pin tool and 1 uL of IL-6 (40 pM final concentration in AM) was added. After plates were incubated at 37 C for 5 hrs, 1uL of detector mix (LiveBLAzerTM, Invitrogen) was added, the plates incubated at room temperature for 2.5 hrs, and fluorescence intensity at 460 and 530 nm emissions was measured at 405 nm excitation by an Envision (Perkin Elmer).

Potency, active:
CCN(CC)CCC[C@H](C)Nc1c2ccc(Cl)cc2nc2ccc(OC)cc12 12.6 µM, CN(C)c1ccc(-c2nn3c(-c4ccc(Cl)cc4)nnc3s2)cc1 3.16 µM, CCNC(=O)c1cc2c(=O)n3cccc(C)c3nc2n(CCc2ccccc2)c1=N 12.6 µM, CC1CCN(c2oc(-c3ccccc3Cl)nc2C#N)CC1 6.31 µM, CCOC(=O)c1cc2c(=O)n3cccc(C)c3nc2n(C)c1=N 3.98 µM, Cc1cc(=O)oc2c(CN3CCCCC3)c(O)c(Cl)cc12 10 µM, CCN(CC)CCN1C(=O)c2cccc3cc(N)cc(c23)C1=O 15.8 µM, Cc1ccc(CNC(=O)c2cc3c(=O)n4ccccc4nc3n(CC3CCCO3)c2=N)cc1 (stereo unspecified) 10 µM, Cc1ccc(S(=O)(=O)N2CCN(c3nc(C(C)C)c4c(c3C#N)CC(C)(C)OC4)CC2)cc1 10 µM, COc1cccc2c1C(=O)c1c(O)c3c(c(O)c1C2=O)C[C@@](O)(C(=O)CO)C[C@@H]3O[C@H]1C[C@H](N)[C@H](O)[C@H](C)O1 3.98 µM, Nc1ncnc2c1ncn2[C@@H]1O[C@H](COP(=O)(O)O)[C@@H](O)[C@@H]1O 25.1 µM
